16 compounds from the supplement of paper PMC6135742 can be followed below.

SMILES strings stand for the structures. Counter-ions that a name gives are not always drawn. Whole data set: some 2,600 compounds, median “total cell number (DAPI+ nuclei) relative to DMSO vehicle control” near -1.4, cut for the lowest 2% near -23. This is one part of a sample in which the lowest values are shown more often than they occur.

In this assay the test system is jimpy (Plp1 jimpy) mouse iPSC-derived oligodendrocyte progenitor cells. Nature of the assay: total cell number (DAPI+ nuclei) relative to DMSO vehicle control (SDs above negative control mean); higher = more surviving cells. As to conditions: 10 µM; 3 days. The procedure:
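Primary phenotypic screen of >3,000 bioactive compounds (Selleck L1700 and Sigma LO1280 libraries) at a single dose of 10 µM. Compounds were added to jimpy (Plp1 mutant) mouse iPSC-derived OPCs at the start of thyroid hormone-induced oligodendrocyte differentiation, one well per compound in 384-well plates. After 3 days cells were stained for MBP, Sox10 and DAPI and imaged with an Operetta system. MBP+ oligodendrocyte number and total cell number were expressed as the number of SDs above the mean of the DMSO negative control on the same plate (n=16 control wells per plate). Hits were defined as >=4 SD for oligodendrocytes and >=2 SD for total cells.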
Take `CC[C@@]1(O)C(=O)OCc2c1cc1n(c2=O)Cc2cc3ccccc3nc2-1` [(S)-(+)-Camptothecin]: the total cell number was -9.49.
As for `CC[C@@]1(O)C(=O)OCc2c1cc1n(c2=O)Cc2cc3ccccc3nc2-1` [Camptothecin], the total cell number is -22.6.
For `CC1C2Cc3ccc(O)cc3C1(C)CCN2CC1CC1` (single isomer, unassigned; (+)) [(+)-Cyclazocine], the total cell number is -1.89.
As to `CC(C)C1CNC(C(=O)O)C1CC(=O)O` (stereo unspecified) [Dihydrokainic acid], the total cell number was -0.564.
`Cc1cc([C@@H]2CCCN2C)on1` [ABT-418 hydrochloride] gave a total cell number of -4.48.
In the case of `Clc1ccc(N2CCN(Cc3c[nH]c4ncccc34)CC2)cc1` [L-745,870 hydrochloride], the total cell number is -5.68.
For `COC[C@H]1OC(=O)c2coc3c2[C@@]1(C)C1=C(C3=O)C2CCC(=O)[C@@]2(C)C[C@H]1OC(C)=O` (stereo partly specified) [Wortmannin from Penicillium funiculosum], the total cell number was -3.09.
Compound `CC[C@@H]1/C=C/C=C/C[C@H](C)[C@H](O)[C@](C)(O)C(=O)[C@H](C)[C@@H](O)[C@H](C)C(=O)[C@H](C)[C@@H](O)[C@H](C)/C=C/C(=O)O[C@H]2[C@@H](C)[C@@H](CC1)O[C@@]1(CC[C@@H](C)[C@@H](C[C@H](C)O)O1)[C@@H]2C` [Oligomycin A] yielded a total cell number of -27.5.
For `NC(Cc1cc(O)c(O)cc1O)C(=O)O` (racemic) [6-Hydroxy-DL-DOPA], the total cell number is -2.36.
Turning to `O=c1ccc2[nH]cc(C3=CCNCC3)c2[nH]1`, the total cell number stood at 0.673.
`CC1=NN=C(c2ccc(N)cc2)c2cc3c(cc2C1)OCO3`: the total cell number is -0.785.
For `CO[C@H]1CC[C@@H](O[C@H]2C[C@H]([C@]3(C)CC[C@]4(C[C@H](O)[C@@H](C)[C@@H]([C@@H](C)/C=C(\C)C(=O)[C@H](C)C[C@H](C)C(=O)O)O4)O3)O[C@]3(O[C@@H]([C@H]4O[C@@](O)(CO)[C@H](C)C[C@@H]4C)C[C@@H]3C)[C@@H]2C)O[C@@H]1C` [Nanchangmycin], the total cell number was -27.5.
`COc1cc(C(O)CN)ccc1O` (racemic) [(±)-Normetanephrine hydrochloride] displayed a total cell number of -1.67.
`COc1cc2c(cc1OC)C1CC(=O)C(CC(C)C)CN1CC2` (stereo unspecified) [Tetrabenazine] gave a total cell number of -0.277.
On to `CC(N)C(O)c1ccc(O)c(O)c1` (single isomer, unassigned; (-)) [(-)-alpha-Methylnorepinephrine], for which the total cell number was -0.161.
Regarding `CCCCC/C=C\C/C=C\C/C=C\C/C=C\CCCC(=O)NCc1ccc(O)c(OC)c1` [Arvanil], the total cell number is -8.09.
